Experimental data published in PubChem BioAssay AID602399 (Sanford-Burnham Center for Chemical Genomics, 2012).
Screen size: about 360,000 compounds; about 2,800 (0.78%) were called active. No stated cut-off is given here; in the data, active means inhibition above about 26%; inactive means the rest. The full list was thinned out, with actives kept by preference.

System: Nicotinate-nucleotide adenylyltransferase NadD (Staphylococcus aureus N315)
Assay: inhibitors of S. aureus NadD, primary screen, biochemical, colorimetric, uHTS (AID 602399)
Conditions: purified NadD enzyme, colorimetric absorbance read-out; at 20 µM; stronger effect = higher value

Structure (SMILES)	inhibition
NS(=O)(=O)c1ccc(NC(=O)COC(=O)CCc2c[nH]c3ccccc23)cc1	-1.06% (inactive)
CC1CN(C(=O)c2ccccc2NS(=O)(=O)c2cccc([N+](=O)[O-])c2)CC(C)O1 (centres undefined)	4.4% (inactive)
COc1ccc(C(=O)/C=C/c2ccc(-c3ccccc3)cc2)cc1CSCC(=O)O	42.8% (active)
C[C@H]([C@@H](O)[C@@H](O)[C@@H](C)C(C)(C)C)[C@H]1CC[C@H]2C3CC[C@H]4C[C@H](OS(=O)(=O)O)[C@@H](OS(=O)(=O)O)C[C@]4(C)[C@H]3CC[C@]12C (some centres undefined)	11.9% (inactive)
O=C(N/N=C/c1ccc(Cl)cc1)c1nc2ccc([N+](=O)[O-])cc2c(=O)[nH]1	42.6% (active)
c1ccc2c(c1)OC1OC2Oc2ccccc21	-4.86% (inactive)
C=CC1=C(C(=O)O)N2C(=O)[C@@H](NC(=O)/C(=N\OCC(=O)O)c3csc(N)n3)[C@H]2SC1	15.8% (inactive)
C=CCN1C(=O)C(Cc2ccc(OCC)cc2)SC1=Nc1ccc(C(=O)O)cc1 (centres undefined)	-1.51% (inactive)
C=CCN1C(=O)C(O)(CC(=O)c2ccccn2)c2ccccc21 (centres undefined)	13.4% (inactive)
CS(=O)(=O)N(CC(=O)N1CCCCCC1)c1cccc(Cl)c1Cl	-9.97% (inactive)
COc1ccc(Cl)cc1S(=O)(=O)N1CCC(O)(c2ccc(Cl)cc2)CC1	-4.67% (inactive)
CC(CCN1CCN=C1N(C)C)c1ccccc1 (centres undefined)	-0.906% (inactive)
COc1ccccc1/C=C/C=N/n1c(-c2ccc(Cl)cc2Cl)n[nH]c1=S	28% (active)
COc1ccc(NC(=O)COc2ccc(C(=O)OCC(=O)N(C)C3CCS(=O)(=O)C3)cc2OC)cc1 (centres undefined)	-2.63% (inactive)
O=C1NC[C@H](Cc2ccc(O)cc2)N(C[C@H]2CCCN2C[C@H](Cc2ccccc2)N2C[C@H](Cc3ccccc3)N(CCc3ccccc3)C(=O)C2=O)C1=O	24% (inactive)
COc1ccc(C(=O)NNc2cc(C)nc(NNC(=O)c3ccc(OC)cc3)n2)cc1	3.2% (inactive)
CC1CN(S(=O)(=O)c2ccc(C(=O)NN3CCN(C)CC3)cc2)CC(C)O1 (centres undefined)	-3.52% (inactive)
C=CCOc1cccc(C2C(C(=O)c3ccc(C)o3)=C(O)C(=O)N2c2nnc(C)s2)c1 (centres undefined)	12.2% (inactive)
O=C(Nc1ccc(Br)cn1)C1CCN(S(=O)(=O)c2cccs2)CC1	-7.26% (inactive)
Cc1cccc(-c2c(NC(=O)c3ccco3)oc3ccc(Cl)cc3c2=O)c1	-6.28% (inactive)
CC/C(=N\NC(=O)c1ccccc1Cl)c1ccc(Br)s1	-6.6% (inactive)
Cc1cc(O)c(C(=O)/C=C/c2c(F)c(F)c(F)c(F)c2F)c(=O)o1	30% (active)
CCN(CC)C(=O)c1nc[nH]c1C(=O)N(C)Cc1ccccc1	-5.16% (inactive)
O=C(CSc1nc2ccccc2c(=O)[nH]1)Nc1nc(-c2ccc(Br)cc2)cs1	42.3% (active)
